Source: PubChem
This is a sample that favours compounds with a hit; in the whole collection about 5.3% have one here.
Six1-Eya2 inh = qHTS Assay for Inhibitors of the Six1/Eya2 Interaction; hit rate 0.56% among 360,000; AID 651725, 2012; AlphaScreen GST-Six1/His-Eya2 binding, biochemical; active compounds read low; Homeobox protein SIX1 (Homo sapiens) + Protein phosphatase EYA2 (Homo sapiens), …; activity change, % (test concentration not listed); in the data active means activity change below about -65%; inconclusive means mostly about -30% to -63%; further: on the % scale 0 is the no-effect control and ±100 the full control effect
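GST-Six1 + His-Eya2 (5X stock: 250/500 nM); Tris pH 8.0, 300 mM NaCl, 0.05% BSA, 0.02% Tween 20; GSH donor/Ni acceptor beads; 1 h 37 °C dark; AlphaScreen readout.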
HP1b binding inh = HTS for Inhibitors of HP1-beta Chromodomain Interactions with Methylated Histone Tails; AlphaScreen HP1-beta / biotin-H3K9me3 peptide binding; Potency, µM (titrated, usually from 114 µM), without a hit: top-dose activity change, negative = inhibition, hits mostly inhibitors; hit rate 0.56% among 390,000; further: potency means the concentration at half of the fitted maximal effect; nearly all actives have a fitted effect of over 70% in size
Target sequence (P83916 whole entry, looked up): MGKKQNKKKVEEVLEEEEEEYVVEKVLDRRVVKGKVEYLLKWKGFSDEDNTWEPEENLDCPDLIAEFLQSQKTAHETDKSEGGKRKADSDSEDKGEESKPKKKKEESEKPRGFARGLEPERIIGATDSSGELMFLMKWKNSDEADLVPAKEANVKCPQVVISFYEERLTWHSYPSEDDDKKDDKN
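AlphaScreen: HP1-beta (50 nM) preformed 30 min with biotin-H3(1-18)K9me3 peptide (50 nM) in PBS pH 7.4, 0.01% Tween-20. Compound added for 30 min at RT, then streptavidin donor/nickel chelate acceptor beads (10 ug/mL) for 30 min.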
JMJD2A Tudor = qHTS Assay for Inhibitors of JMJD2A-Tudor Domain | Lysine-specific demethylase 4A (Homo sapiens), O75164 | AlphaScreen JMJD2A-Tudor / H3K4me3 peptide binding | hit rate 4.4% among 390,000 | Potency, µM (top dose mostly 114 µM), for the others: top-dose activity change, negative = inhibition, hits mostly inhibitors; further: potency means the concentration at half of the fitted maximal effect; on the % scale 0 is the no-effect control and ±100 the full control effect; nearly all actives have a fitted effect of over 50% in size
BAZ2B inh = qHTS Assay for Inhibitors of BAZ2B | AID 504333, 2011 | Potency, µM (highest dose often 114 µM), without a hit: at the top dose activity change, negative = inhibition, most hits filed as inhibitors | AlphaScreen BAZ2B-H3K14Ac peptide displacement | hit rate 4.4% among 360,000; further: potency means the concentration at half of the fitted maximal effect; on the % scale 0 is the no-effect control and ±100 the full control effect; nearly all actives have a fitted effect of over 60% in size
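BAZ2B (50 nM) with biotin-H3(5-23)K14Ac peptide (50 nM) in PBS pH 7.4, 0.01% Tween-20, preformed 30 min, then compound 30 min at room temperature; top concentration 110uM. AlphaScreen streptavidin donor/nickel chelate acceptor beads (10 ug/mL final), 20 min dark, signal read.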
CtBP-E1A inh = qHTS Assay for Inhibitors of the CtBP/E1A Interaction; AlphaScreen GST-E1A/His-CtBP binding, 1536-well; active compounds read low; activity change, % (concentration not given with the values); hit rate 0.49% among 340,000; AID 651724, 2012; CtBP / adenovirus E1A interaction (AlphaScreen); in the data active means activity change below about -65%; inconclusive means mostly about -30% to -63%; further: on the % scale 0 is the no-effect control and ±100 the full control effect
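In 5 uL wells, 23 nL compound meets equimolar GST-E1A and His-CtBP (5X stock 125 nM each) for 2 h, 37 °C. Beads (5X, 50 ug/mL) then 1 h, 37 °C, dark.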
TDP1 inh = qHTS Assay for Inhibitors of Tyrosyl-DNA Phosphodiesterase (TDP1). hit rate 0.28% among 350,000. recombinant TDP1, AlphaScreen DNA substrate cleavage. Tyrosyl-DNA phosphodiesterase 1 (Homo sapiens), Q9NUW8. Potency, µM (series often up to 130 µM), inactives show at the highest dose activity change, negative = inhibition, hits mostly inhibitors. AID 485290, 2010; further: potency means the concentration at half of the fitted maximal effect; on the % scale 0 is the no-effect control and ±100 the full control effect; nearly all actives have a fitted effect of over 40% in size
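AlphaScreen read-out: signal falls as enzyme removes the 3' tyrosine-FITC from a 5'-biotinylated DNA oligo (15 nM, 5 min, RT). Enzyme was E. coli-made recombinant Tdp1 at 1 nM, exposed to compound for 15 min beforehand; beads 10 ug/ml, 10 min.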
An asterisk follows results filed as active; [ ] = remark or other dose. Unless noted, the call rests on the fitted dose curve; in most records, active means well fitted inhibition curve with a large enough effect; inconclusive means small, poorly fitted or top-dose-only effect; inactive means no such curve, though single readings can be large or run the other way.

O=[N+]([O-])c1cccc(COc2ncnc3cc([N+](=O)[O-])ccc23)c1 was read as Six1-Eya2 inh -72*, HP1b binding inh 7%, JMJD2A Tudor inconclusive, BAZ2B inh -26%, CtBP-E1A inh -88* and TDP1 inh 3%.
`CCOc1ccc(NC(=O)CC2C(=O)N(c3ccccc3)C(=O)N2CCc2ccc(OC)cc2)cc1` (stereo unspecified) gave HP1b binding inh 36%, JMJD2A Tudor -14%, BAZ2B inh -13% and TDP1 inh 1%.
`N#C/C(=C/c1cccc(O)c1)C(=O)NCc1ccc(Cl)cc1` gave Six1-Eya2 inh 5, HP1b binding inh -3%, JMJD2A Tudor -22%, BAZ2B inh -19% and CtBP-E1A inh -6.
For COc1ccc(-c2ccc(N(C)C)cc2)cc1[C@H]1[C@@H]2C=CCC[C@@]2(C)C(=O)N1Cc1ccccc1 the results were Six1-Eya2 inh inconclusive, HP1b binding inh inconclusive, JMJD2A Tudor 14µM*, BAZ2B inh 7.9µM*, CtBP-E1A inh inconclusive and TDP1 inh 11%.
`COc1ccc(O)c(/C=N/Nc2nc3ccccc3[nH]2)c1` gave Six1-Eya2 inh 0, HP1b binding inh 48%, JMJD2A Tudor -2%, BAZ2B inh -34%, CtBP-E1A inh 5 and TDP1 inh 8%.
O=C(NNc1ccc(C2CCCCC2)cc1)C(O)(c1ccccc1)c1cccs1 (stereo unspecified) was read as Six1-Eya2 inh -11, HP1b binding inh 14%, JMJD2A Tudor -30%, BAZ2B inh 50µM*, CtBP-E1A inh 4 and TDP1 inh 6%.
For CCc1cccc(NC(=O)Cn2c(=O)n(Cc3ccccc3)c(=O)c3c(C)c(C(=O)N(C)C)sc32)c1 the results were HP1b binding inh 4%, JMJD2A Tudor -23%, BAZ2B inh -16% and TDP1 inh 2%.
Cc1ccc(S(=O)(=O)c2nnn3c2nc(NC2CCCCC2)c2sccc23)cc1C was read as HP1b binding inh 46%, JMJD2A Tudor 0%, BAZ2B inh -16% and TDP1 inh 3%.
CCN(CC)CCc1nc(-c2ccccc2)no1 was read as Six1-Eya2 inh 7, HP1b binding inh 13%, JMJD2A Tudor 40µM*, BAZ2B inh -4%, CtBP-E1A inh -17 and TDP1 inh 9%[21 µM].
`COc1ccc(C(N)c2csc(Nc3ccc(C(=O)NCCCO)cn3)n2)cc1` (stereo unspecified) gave Six1-Eya2 inh -76* and CtBP-E1A inh -79*.
For CCOc1ccc(NC(=O)Nc2cccn(Cc3ccccc3)c2=O)cc1 the results were Six1-Eya2 inh -19, HP1b binding inh -16%, JMJD2A Tudor inconclusive, BAZ2B inh 40µM*, CtBP-E1A inh -4 and TDP1 inh 4%.
O=C(N/N=C/c1ccc2c(c1)OCO2)/C(=C/c1ccc2c(c1)OCO2)NC(=O)c1ccccc1 was read as Six1-Eya2 inh -11, HP1b binding inh 18%, JMJD2A Tudor -12%, BAZ2B inh -1%, CtBP-E1A inh -1 and TDP1 inh -1%.
For Cc1ccc2onc(CNC(=O)Nc3cc(F)ccc3F)c2c1 the results were HP1b binding inh 70%, JMJD2A Tudor 14% and BAZ2B inh -3%.
`CCOc1ccc(S(=O)(=O)Nc2nc3ccccc3nc2Nc2ccc(N3CCOCC3)cc2)cc1` gave Six1-Eya2 inh -8, HP1b binding inh inconclusive, JMJD2A Tudor 50µM*, BAZ2B inh 28µM*, CtBP-E1A inh -18 and TDP1 inh 2%.
`N=c1c2c(ncn1-c1ccccc1)Oc1ccc3ccccc3c1C2c1ccc2c(c1)OCCO2` (stereo unspecified) gave JMJD2A Tudor 22µM*.
For Cc1cc(C)c(S(=O)(=O)Nc2ccc(-c3ccc(N4CCCCC4)nn3)cc2)cc1C the results were HP1b binding inh 4%[57 µM], JMJD2A Tudor -23%, BAZ2B inh -13% and TDP1 inh 8%.
For S=C(NN=Cc1ccccn1)N(Cc1ccccn1)Cc1ccccn1 the results were Six1-Eya2 inh -91*, HP1b binding inh inconclusive, JMJD2A Tudor 20µM* and CtBP-E1A inh -94*.
For CCCCNC(=O)c1sc(=S)n(-c2ccccc2OC)c1N the results were Six1-Eya2 inh -10, HP1b binding inh inconclusive, JMJD2A Tudor -30%, BAZ2B inh -34%, CtBP-E1A inh -9 and TDP1 inh -1%.
N=C1/C(=C/c2coc3ccccc3c2=O)C(=O)N=C2SC(c3ccco3)=NN12 was read as Six1-Eya2 inh -29, HP1b binding inh -33%, JMJD2A Tudor inconclusive, BAZ2B inh 71µM* and CtBP-E1A inh inconclusive.
`CCOC(=O)c1cc(S(=O)(=O)Nc2cc(C)c(Cl)cc2OC)[nH]n1` gave HP1b binding inh 1%[57 µM], JMJD2A Tudor inconclusive, BAZ2B inh -34% and TDP1 inh 5%.
`Cc1ccc2c(=O)cc(C(=O)Nc3ccc(S(=O)(=O)N(C)c4ccccc4)cc3)oc2c1C` gave HP1b binding inh 0%, JMJD2A Tudor -12%, BAZ2B inh -5% and TDP1 inh 2%.
C[C@H]1CC[C@H]2C(=O)N3[C@H](c4ccc(Br)cc4)[C@@H](C)CC[C@H]3C(=O)N2[C@@H]1c1ccc(Br)cc1 was read as TDP1 inh 7%[21 µM].
`CCCCN(C)C(=O)C1CCN(Cc2ccc(OCc3ccccc3)cc2)CC1` gave Six1-Eya2 inh -3, HP1b binding inh -51%, JMJD2A Tudor 3.5µM*, BAZ2B inh inconclusive, CtBP-E1A inh 6 and TDP1 inh -8%.
CCOC(=O)C1=C(C)NC2=C(C(=O)c3ccccc32)C1c1cccc2ccccc12 (stereo unspecified) was read as Six1-Eya2 inh -14, HP1b binding inh inconclusive, JMJD2A Tudor 20µM*, BAZ2B inh 35µM* and CtBP-E1A inh -8.
For O=C(CSc1nccc(=O)[nH]1)N1CCN(c2ccccc2)CC1 the results were Six1-Eya2 inh 1, HP1b binding inh -3%, JMJD2A Tudor inconclusive, BAZ2B inh 79µM*, CtBP-E1A inh -3 and TDP1 inh -9%.
For CCOc1ccccc1NC(=O)c1ccc(F)c(S(=O)(=O)NCc2ccc3c(c2)OCO3)c1 the results were HP1b binding inh 20%, JMJD2A Tudor -16%, BAZ2B inh 0% and TDP1 inh 8%.
For CC(=O)Nc1ccc(C=NNc2ccc(S(=O)(=O)Nc3ccccc3C(=O)O)cc2[N+](=O)[O-])cc1 the results were Six1-Eya2 inh -22, HP1b binding inh inconclusive, JMJD2A Tudor 50µM*, CtBP-E1A inh inconclusive and TDP1 inh -3%.
`COc1cccc(N=CNc2cccc(OC)c2)c1` gave Six1-Eya2 inh 0, HP1b binding inh -20%, JMJD2A Tudor 50µM* and CtBP-E1A inh 7.
